Measured values published in PubChem BioAssay (EPA / NIEHS).
Records with an inconclusive call do not appear. The source made the active and inactive calls. Rule for the calls, unless noted: active = hit-call score of the fitted dose curve at least 0.9, where 1 is the maximum; inconclusive = response in the unintended direction; inactive = score below 0.9.

What was measured:
[1] = TOX21_p53_BLA_p2_viability: Viability Assessment in the Tox21 HCT-116 p53 Agonism Beta-lactamase Assay, Phase 2 (AID 2283591);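 note: compound exposure lasted 16 h at 37 °C; actives lower the ATP signal meaning cytotoxicity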
Method in brief: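 Cytotoxicity readout: CellTiter-Glo ATP luminescence, 30 min at room temperature, after the beta-lactamase read. Cells were HCT116 exposed 16 h at 37C to compounds pin-transferred at 217-fold dilution from DMSO stocks.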

[2] = target: Cellular tumor antigen p53 (Homo sapiens) (UniProt P04637); assay: TOX21_p53_BLA_p2_ratio: Tox21 HCT-116 p53 Agonism Beta-lactamase Assay, Ratio, Phase 2 (AID 2283592)
Method in brief: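 In this cell-based reporter format, HCT116 cells were dosed with chemicals delivered from DMSO by 217-fold dilution and incubated 16 h at 37C. Emission at 460 and 530 nm after 2 h CCF4-AM loading provided the ratio, fitted upward versus DMSO.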

[3] = TOX21_p53_BLA_p3_viability: Viability Assessment in the Tox21 HCT-116 p53 Agonism Beta-lactamase Assay, Phase 3 (AID 2283593);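 note: cells exposed to compound for 16 h before reading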
Method in brief: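 Cellular ATP was quantified by CellTiter-Glo luminescence, read after 30 min at room temperature. Beforehand, HCT116 cells (4000/well) received compound 5 h post-seeding, 217-fold diluted from DMSO, then incubated 16 h at 37C.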

[4] = target: Cellular tumor antigen p53 (Homo sapiens) (UniProt P04637); assay: TOX21_p53_BLA_p3_ratio: Tox21 HCT-116 p53 Agonism Beta-lactamase Assay, Ratio, Phase 3 (AID 2283596)
Method in brief: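 HCT116 p53-bla cells (4000/well) given compound in DMSO (217-fold dilution) after 5 h, incubated 16 h at 37C. CCF4-AM substrate 2 h at room temperature; 460/530 nm emission ratio, gain fitted against DMSO.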

[5] = target: Cellular tumor antigen p53 (Homo sapiens) (UniProt P04637); assay: TOX21_p53_BLA_p5_ratio: Tox21 HCT-116 p53 Agonism Beta-lactamase Assay, Ratio, Phase 5 (AID 2283599)
Method in brief: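 Beta-lactamase reporter ratio (blue 460 nm over green 530 nm, 405 nm excitation) after 2 h CCF4-AM loading, in HCT-116 cells exposed 16 h at 37 C to compounds pinned at 217-fold dilution. Increases relative to DMSO baseline scored.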

[6] = target: Cellular tumor antigen p53 (Homo sapiens) (UniProt P04637); assay: TOX21_p53_BLA_p4_ratio: Tox21 HCT-116 p53 Agonism Beta-lactamase Assay, Ratio, Phase 4 (AID 2283601)
Method in brief: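 Signal is the blue/green (460nm/530nm) ratio of cleaved versus uncleaved CCF4-AM substrate, read after 2 h substrate loading. Cells were HCT116 carrying the p53-responsive beta-lactamase reporter, dosed 16 h at 37C, 5% CO2; CellTiter-Glo measured in parallel.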

[7] = UKN5_HCS_SBAD2_cell_viability: Viability Assessment in the University of Konstanz (UKN) Leist Lab Neurite Outgrowth Assay in human iPSC-derived immature Dorsal Root Ganglia Neurons (UKN5) (AID 2284056; active = hit-call score of the fitted dose curve at least 0.9, where 1 is the maximum; inactive = score below 0.9)
Method in brief: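 iPSC-derived immature peripheral neurons (SBAD2) seeded on Matrigel with CHIR99021, SU5402 and DAPT, dosed 1 h later for 24 h. Viability from Hoechst H-33342 and calcein-AM live staining, high-content imaging; bidirectional fit versus DMSO.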

[8] = UKN5_HCS_SBAD2_neurite_outgrowth: University of Konstanz (UKN) Leist Lab Neurite Outgrowth Assay in human iPSC-derived immature Dorsal Root Ganglia Neurons (UKN5) (AID 2284070; active = hit-call score of the fitted dose curve at least 0.9, where 1 is the maximum; inactive = score below 0.9); conditions: actives raise or lower the signal
Method in brief: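 SBAD2 iPSC-derived immature peripheral neurons on Matrigel, 100.000 cells/cm2, medium with CHIR99021 (1.5 uM), SU5402 (5 uM), DAPT (5 uM); compound added 1 h post-seeding for 24 h. Calcein-AM neurite area by high-content imaging; Hoechst H-33342 viability; bidirectional fit vs DMSO.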

[9] = UKN2_HCS_IMR90_neural_migration: University of Konstanz (UKN) Leist Lab Neural Crest Cell Migration Assay in human induced IMR90 Pluripotent Stem Cells (UKN2) (AID 2284204; active = hit-call score of the fitted dose curve at least 0.9, where 1 is the maximum; inactive = score below 0.9); conditions: actives raise or lower the signal
Method in brief: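 Migration of human IMR90-derived neural crest cells into a stopper-defined gap is imaged after 24 h chemical treatment. Activity is fitted bidirectionally relative to DMSO.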

[10] = UKN4_HCS_LUHMES_neurite_outgrowth: University of Konstanz (UKN) Leist Lab Neurite Outgrowth Assay in human LUHMES cells (UKN4) (AID 2284206; active = hit-call score of the fitted dose curve at least 0.9, where 1 is the maximum; inactive = score below 0.9); conditions: actives raise or lower the signal
Method in brief: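 Human LUHMES neuronal precursors, differentiated 2 days then replated without cAMP and GDNF, exposed to compounds for 24 h. Neurite area imaged by high-content microscopy after calcein-AM live staining; Hoechst H-33342 for viability; bidirectional fit versus DMSO.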

[11] = IUF_NPC1b_proliferation_BrdU_72hr: Leibniz Research Institute for Environmental Medicine (IUF) 72-hour Neural Progenitor Cell Bromodeoxyuridine (BrdU) Proliferation Assay (NPC1b) (AID 2284207; active = hit-call score of the fitted dose curve at least 0.9, where 1 is the maximum; inactive = score below 0.9)
Method in brief: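 Proliferation of primary human neural progenitor cells: 72 h compound treatment at 37C, 5% CO2, pH 7.2-7.6, in EGF/FGF-containing medium. Readout is BrdU uptake (last 16 h) by chemiluminescent ELISA, normalised to DMSO.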

[12] = IUF_NPC1a_proliferation_area_72hr: Leibniz Research Institute for Environmental Medicine (IUF) 72-hour Neural Progenitor Cell Proliferation Area Assay (NPC1a) (AID 2284208; active = hit-call score of the fitted dose curve at least 0.9, where 1 is the maximum; inactive = score below 0.9)
Method in brief: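 hNPC spheres (human fetal cortex, GW 16-19), one per poly-Hema U-bottom well; EGF+FGF medium; dosed day 0, no re-dosing; 72 h, 37C, 5% CO2; phase-contrast sphere area; DMSO = baseline; minus-GF = positive ctrl.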

[13] = IUF_NPC1_viability_72hr: Viability Assessment at 72 hours in the Leibniz Research Institute for Environmental Medicine (IUF) Neural Progenitor Cell Proliferation Assay (NPC1) (AID 2284209; active = hit-call score of the fitted dose curve at least 0.9, where 1 is the maximum; inactive = score below 0.9)
Method in brief: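 Single spheres (0.25-0.35 mm) of human fetal cortex-derived neural progenitor cells were grown in proliferation medium with EGF and FGF at 37C and 5% CO2. They were exposed for 72 h without renewal, and viability was read by alamar blue resorufin fluorescence.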

[14] = UKN4_HCS_LUHMES_cell_viability: Viability Assessment in the University of Konstanz (UKN) Leist Lab Neurite Outgrowth Assay in human LUHMES cells (UKN4) (AID 2284232; active = hit-call score of the fitted dose curve at least 0.9, where 1 is the maximum; inactive = score below 0.9)
Method in brief: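 LUHMES precursors differentiated 2 days, replated at 30000 cells/well without cAMP/GDNF, then compound-treated 24 h. Viability from Hoechst H-33342 and calcein-AM live staining (30 min) by high-content fluorescence imaging; bidirectional fit versus DMSO.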

[15] = UKN2_HCS_IMR90_cell_viability: Viability Assessment in the University of Konstanz (UKN) Leist Lab Neural Crest Cell Migration Assay in human induced IMR90 Pluripotent Stem Cells (UKN2) (AID 2284233; active = hit-call score of the fitted dose curve at least 0.9, where 1 is the maximum; inactive = score below 0.9;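 note: viability of neural crest cells differentiated from IMR90 iPSC measured by calcein-AM fluorescence imaging; cells exposed to compound for 24 h after a 24 h migration phase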)
Method in brief: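 Human IMR90-derived neural crest cells were allowed to migrate for 24 h into a cell-free zone, then exposed to test chemicals for 24 h. Calcein-AM and Hoechst staining with high-content imaging gave viability, analysed against DMSO baseline.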

[16] = IUF_NPC2c_oligodendrocyte_migration_120hr: Leibniz Research Institute for Environmental Medicine (IUF) 120-hour Neural Progenitor Cell Migration Assay for Oligodendrocyte Migration (NPC2c) (AID 2284297; active = hit-call score of the fitted dose curve at least 0.9, where 1 is the maximum; inactive = score below 0.9;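 note: O4-positive oligodendrocyte migration distance divided by radial glia migration distance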)
Method in brief: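 hNPC spheres (GW 16-19 cortex), PDL/laminin, DMEM/F12 3:1 + 1% N2, 37C. Dosing day 0–5, half feed day 3, DMSO ≤0.1%. Fixed 120 h; O4 ICC + Hoechst, HCI. Readout: mean oligodendrocyte distance from sphere edge / radial glia distance.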

[17] = IUF_NPC2a_radial_glia_migration_120hr: Leibniz Research Institute for Environmental Medicine (IUF) 120-hour Neural Progenitor Cell Migration Assay for Radial Glia Migration (NPC2a) (AID 2284298; active = hit-call score of the fitted dose curve at least 0.9, where 1 is the maximum; inactive = score below 0.9)
Method in brief: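 Hoechst-stained nuclei imaged at 120 h; algorithm maps sphere core by densest nuclei, sets migration edge at density threshold, gives radial glia migration distance (um) per well vs DMSO. hNPC spheres (0.3 mm), PDL/laminin, DMEM/F12 3:1 + 1% N2.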

[18] = IUF_NPC2a_radial_glia_migration_72hr: Leibniz Research Institute for Environmental Medicine (IUF) 72-hour Neural Progenitor Cell Migration Assay for Radial Glia Migration (NPC2a) (AID 2284299; active = hit-call score of the fitted dose curve at least 0.9, where 1 is the maximum; inactive = score below 0.9)
Method in brief: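 Human fetal neural progenitor spheres (0.3 mm) plated on poly-D-lysine/laminin in N2 differentiation medium and exposed from day 0 at 7 concentrations; radial glia migration distance from sphere edge measured at 72 h on brightfield images, mean of four directions, vs DMSO.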

[19] = IUF_NPC2b_neuronal_migration_120hr: Leibniz Research Institute for Environmental Medicine (IUF) 120-hour Neural Progenitor Cell Migration Assay for Neuron Migration (NPC2b) (AID 2284300; active = hit-call score of the fitted dose curve at least 0.9, where 1 is the maximum; inactive = score below 0.9)
Method in brief: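 hNPC spheres, PDL/laminin, DMEM:F12 3:1 + 1% N2, 37C/5% CO2; 7 concentrations + solvent control (DMSO ≤0.1%), 5 d exposure, half-feed day 3. Fix 120 h, TUBB3 ICC, HCI: mean neuron migration distance ÷ glia distance.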

[20] = IUF_NPC3_neuronal_differentiation_120hr: Leibniz Research Institute for Environmental Medicine (IUF) 120-hour Neuronal Differentiation Assay (NPC3) (AID 2284301; active = hit-call score of the fitted dose curve at least 0.9, where 1 is the maximum; inactive = score below 0.9)
Method in brief: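 Single 0.3 mm neurospheres from human fetal cortex were plated in differentiation medium containing test compound. Medium was half-replaced on day 3. After 120 h cells were fixed, immunostained and imaged, and neuronal fraction was scored against DMSO control.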

[21] = IUF_NPC4_neurite_length_120hr: Leibniz Research Institute for Environmental Medicine (IUF) 120-hour Neuronal Morphology Assay for Neurite Length (NPC4) (AID 2284302; active = hit-call score of the fitted dose curve at least 0.9, where 1 is the maximum; inactive = score below 0.9)
Method in brief: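 Read-out is mean neurite length in µm of TUBB3-positive neurons, skeletonized from high-content fluorescence images after 120 h. Single 0.3 mm primary human neural progenitor spheres differentiated on poly-D-lysine/laminin under continuous compound exposure; DMSO was baseline.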

[22] = IUF_NPC4_neurite_area_120hr: Leibniz Research Institute for Environmental Medicine (IUF) 120-hour Neuronal Morphology Assay for Neurite Area (NPC4) (AID 2284305)
Method in brief: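 Neurite area is read out as the mean pixel area, excluding nuclei, of skeletonized TUBB3-positive neurons imaged after 120 h. Primary human neural progenitor spheres differentiated on poly-D-lysine/laminin with compound present from day 0. Activity was referenced to DMSO controls.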

[23] = IUF_NPC2-5_cytotoxicity_72hr: Cytotoxicity Assessment at 72 hours in the Leibniz Research Institute for Environmental Medicine (IUF) Neural Progenitor Cell Migration and Differentiation Assay for Cytotoxicity (NPC2-5) (AID 2284306);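 note: LDH release into supernatant measured by resorufin fluorescence marking membrane damage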
Method in brief: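 Membrane integrity loss was scored from fluorescence (RFU) of resorufin generated by LDH in culture supernatant, 72 h after dosing. Differentiating human progenitor spheres received seven serial compound concentrations alongside a solvent control.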

[24] = IUF_NPC2-5_cytotoxicity_120hr: Cytotoxicity Assessment at 120 hours in the Leibniz Research Institute for Environmental Medicine (IUF) Neural Progenitor Cell Migration and Differentiation Assay (NPC2-5) (AID 2284307);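 note: LDH released into supernatant as membrane damage marker via resorufin fluorescence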
Method in brief: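 hNPC spheres on PDL/laminin, N2 medium, 37C; 7 concs + solvent control, DMSO ≤0.1%; 5-day exposure, half medium changed day 3. LDH in supernatant at 120 h, resazurin→resorufin fluorescence, gain-of-signal.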

[25] = IUF_NPC2-5_cell_number_120hr: Cell Number Assessment at 120 hours in the Leibniz Research Institute for Environmental Medicine (IUF) Neural Progenitor Cell Migration and Differentiation Assay (NPC2-5) (AID 2284308; active = hit-call score of the fitted dose curve at least 0.9, where 1 is the maximum; inactive = score below 0.9;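 note: count of Hoechst-stained nuclei in migration zone around plated human neural progenitor spheres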)
Method in brief: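 Hoechst-stained nuclei within the migration area were counted by automated high content imaging after 120 h. Single hNPC spheres differentiated on poly-D-lysine/laminin in DMEM/F12 (3:1) with 1% N2, compound present throughout, DMSO ≤0.1%.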

[26] = IUF_NPC2-5_viability_120hr: Viability Assessment at 120 hours in the Leibniz Research Institute for Environmental Medicine (IUF) Neural Progenitor Cell Migration and Differentiation Assay (NPC2-5) (AID 2284312; active = hit-call score of the fitted dose curve at least 0.9, where 1 is the maximum; inactive = score below 0.9)
Method in brief: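 Alamar blue resorufin fluorescence read after 5 days of differentiation, with compound present from day 0 and replenished at day 3. Primary hNPC spheres on laminin-coated plates, 37C; seven concentrations plus solvent control, fitted against DMSO.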

[27] = IUF_NPC1_cytotoxicity_72hr: Cytotoxicity Assessment at 72 hours in the Leibniz Research Institute for Environmental Medicine (IUF) Neural Progenitor Cell Proliferation Assay (NPC1) (AID 2284332);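 note: rising LDH signal means more cytotoxicity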
Method in brief: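 Human fetal neural progenitor spheres (0.3 mm) in EGF/FGF proliferation medium, 37C, exposed 72 h without renewal. LDH release in supernatant read by resorufin fluorescence; gain of signal scored relative to dynamic range.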

[28] = TOX21_p53_BLA_p5_viability: Viability Assessment in the Tox21 HCT-116 p53 Agonism Beta-lactamase Assay, Phase 5 (AID 2283600)
Method in brief: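 Compounds, pinned from DMSO at 217-fold dilution, were left on the cells for 16 h. The viability endpoint was ATP content measured by CellTiter-Glo luminescence, where falling signal reflects cytotoxicity.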

Measured: AC50

Chain of Cellular tumor antigen p53 (Homo sapiens) (P04637 whole entry, looked up): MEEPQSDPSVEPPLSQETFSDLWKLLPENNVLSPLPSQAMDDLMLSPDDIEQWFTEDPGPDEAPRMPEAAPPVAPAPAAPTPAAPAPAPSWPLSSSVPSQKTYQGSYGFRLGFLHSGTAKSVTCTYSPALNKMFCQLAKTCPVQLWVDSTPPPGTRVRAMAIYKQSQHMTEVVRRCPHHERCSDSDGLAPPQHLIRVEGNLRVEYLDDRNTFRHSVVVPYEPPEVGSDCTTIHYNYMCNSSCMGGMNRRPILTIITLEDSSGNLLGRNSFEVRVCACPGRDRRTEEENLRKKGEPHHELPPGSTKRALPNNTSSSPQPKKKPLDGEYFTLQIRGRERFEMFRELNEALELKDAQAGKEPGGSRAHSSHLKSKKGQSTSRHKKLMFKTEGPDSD

CNC1(c2ccccc2Cl)CCCCC1=O (stereo unspecified)
active: [10] 34.1 µM | [20] 74.2 µM | [24] 1.48 µM
not listed: [28]
inactive: all other assays above

N#CC1(N=NC2(C#N)CCCCC2)CCCCC1
inactive: [1] | [2] | [3] | [4] | [5] | [6]

Clc1ccc(-c2ccc(Cl)c(Cl)c2Cl)c(Cl)c1Cl
inactive: [1] | [2] | [3] | [4] | [5] | [6]

C#C[C@]1(OC(=O)CCCCCC)CC[C@H]2[C@@H]3CCC4=CC(=O)CC[C@@H]4[C@H]3CC[C@@]21C
inactive: [2] | [4] | [5] | [28] | [6]
active: [1] 8.02 µM | [3] 23 µM
